# About 83,000 compounds went through this panel and 20% of them were active in at least one assay; those are over-represented in the sample as a whole.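 48-hour exposure, single concentration, 96-well plates; percent growth endpoint where 0 means no net growth. Active: below 10.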 Values without a mark were called inactive. Active and inactive are the calls of the source.
# Tested on: HL-60(TB) leukemia
# Assay: NCI-60 one-dose screen, 48 h (100 = growth as untreated, 0 = no growth, -100 = all killed)
# Details: 10 µM unless noted
row,SMILES,growth
1,C=C1CC[C@@H]2[C@]3(C)COC(c4cn[nH]c4-c4ccc(Br)cc4)O[C@@H]3CC[C@@]2(C)[C@@H]1C/C=C1/C(=O)OCC1O (stereo not given in full),-8.14% (active)
2,N#Cc1c(-c2ccc(Cl)cc2)nc2n[nH]c(-c3ccc(Cl)cc3)c2c1-c1cccs1,23.7%
3,O=C1CC(c2ccc(I)cc2)OC2C=Cc3ccccc3C12 (stereo not given),89%
4,COc1ccc(C(=O)Nc2sc3c(c2C#N)CCC(=O)C3)cc1C(F)(F)F,-12% (active)
5,COc1ccc(OC)c(-c2cc(-c3c[nH]c4ccccc34)nc(N)c2C#N)c1,-32.2% (active)
6,CC(=O)Oc1ccc(/C=C/C(=O)N[C@@H](Cc2ccccc2)C(O)C(=O)NCc2ccccc2)cc1OC(C)=O (stereo not given in full),79.4%
7,O=C(O)Cn1c(O)c(/C=C2/C=c3cc4c(cc3=NC2=O)OCCO4)sc1=S,100%
8,N#Cc1ccc(C(=O)NNC(=O)CSc2nc3sc4c(c3c(=O)n2-c2ccc(Cl)cc2)CCCC4)cc1,67.2%
9,Nc1nnc(-c2c[nH]c3ncccc23)c(-c2c[nH]c3ccc(Br)cc23)n1,42%
10,Cc1ccc(/C(N)=N/c2sc(-c3ccccc3)nc2-c2ccccc2)cc1,87%
11,N#Cc1c(-c2ccccc2Cl)cc(-c2ccc3ccccc3c2)[nH]c1=O,71.9%
12,CCCCCCCCCCCCCCCCCC(=O)Nc1ccc(OC)cc1,90.3%
13,COc1ccc(-c2ccnc(SCc3cc4ccccc4[nH]c3=O)n2)cc1OC,87%
14,O=c1ccc(Cn2c(C(F)(F)F)cc3c(Cl)ncnc32)c[nH]1,-20.6% (active)
15,Cn1cc(-c2nnc(N)nc2-c2c[nH]c3ccc(Br)cc23)c2cc(Br)cnc21,29.8%
16,O=C(NNC(=S)NC(=O)c1ccccc1)c1ccc(OCc2nc3ccc(Cl)cc3[nH]2)cc1,1.3% (active)
17,COc1ccc(NCc2cn(-c3ccc(C(=O)O)cc3)nc2-c2ccc(F)cc2)cc1C(F)(F)F,49.9%
18,O=c1[nH]c(=O)c2c(-c3cc4ccccc4oc3=O)ccnc2[nH]1,106%
19,COc1cc(C2CC(c3ccc(C)cc3)=Nc3c(N)nc(N)nc3N2)ccc1Oc1nc(Nc2ccc(F)cc2)nc(N(C)C)n1 (stereo not given),52%
20,C=CC(=O)Nc1ccc(C(=O)/C=C/c2ccc(N(C)C)cc2)c(O)c1,1.03% (active)

row,SMILES,growth
1,N#Cc1c(-c2ccc(Cl)cc2)nc2n[nH]c(-c3ccc(Cl)cc3)c2c1-c1ccc(C(F)(F)F)cc1,1.12% (active)
2,C/C(=N/O)c1ccc(NC(=O)CSc2nnc(-c3ccc4nc(-c5ccc(Cl)cc5)[nH]c4c3)o2)cc1,81.8%
3,C=C1CC[C@@H]2[C@]3(C)COC(c4cn[nH]c4-c4ccccc4)O[C@@H]3CC[C@@]2(C)[C@@H]1C/C=C1/C(=O)OCC1O (stereo not given in full),8.64% (active)
4,CC(C)C[C@H](NC(=O)[C@@H]1CCCCCCCCCCC(=O)N[C@@H](CC(=O)N2CCC[C@@H]2C2CCCC2)C(=O)N1)B(O)O,-33.3% (active)
5,CC1(C)CC[C@]2(C(=O)Nc3ccccc3)CC[C@]3(C)C(=CCC4[C@@]5(C)C[C@@H](O)[C@H](O)[C@@](C)(CO)C5CC[C@]43C)C2C1 (stereo not given in full),13.1%
6,O=C(O)c1cccc(-c2ccc(/C=N/NC(=O)c3[nH]c4ccc(Br)cc4c3-c3ccccc3)s2)c1,42.4%
7,NS(=O)(=O)c1ccc(Nc2nc(N/N=C/c3cc(Br)c(O)c(Br)c3)nc(Nc3ccccc3)n2)cc1,47.3%
8,Cc1cc(=O)oc2cc(OCC(O)CNN3C(=O)c4cccc5c(N6CCN(C)CC6)ccc(c45)C3=O)ccc12 (stereo not given),113%
9,O=c1oc2ccccc2cc1-c1csc(N2N=C(c3ccccc3)CC2c2ccc(N3CCOCC3)cc2)n1 (stereo not given),96.5%
10,COc1cc(/C=C/C(=O)c2cnn(-c3cc(=O)[nH]c4ccc(Cl)cc34)c2C)cc(OC)c1OC,-23.1% (active)
11,CC(=O)Nc1ccc(S(=O)(=O)Nc2ccc(-c3ccc4c(c3)NC(=O)/C4=C\c3ccc[nH]3)cc2)cc1,84.2%
12,O=C(COc1ccc(NC(=O)Nc2ccc(Cl)c(Cl)c2)cc1)N=Nc1c(O)[nH]c2ccccc12,40.1%
13,COc1cc(C2CC(c3cc(OC)c(OC)c(OC)c3)=Nc3c(N)nc(N)nc3N2)ccc1Oc1nc(NCCO)nc(N2CCOCC2)n1 (stereo not given),91.9%
14,CCCCSc1nc(Nc2ccc(S(N)(=O)=O)cc2)c(C#N)c(-c2cc(OC)c(OC)c(OC)c2)n1,-28% (active)
15,CC[C@]12C=CCN3CC[C@]4(C(=C(C(=O)OC)C1)Nc1cc(OC)c([C@@H]5[C@H]6O[C@H]6[C@@]6(CC)CC(C(=O)OC)=C7Nc8cc(OC)ccc8[C@@]78CCN5[C@@H]68)cc14)[C@@H]32,25%
16,COc1ccc(C=CC(=O)c2ccc(-n3c(C)nc4c(cnn4-c4ccccc4)c3=O)cc2)cc1,44.7%
17,Fc1ccccc1CNc1nc(SCCN2CCOCC2)nc2c1cnn2CC(Cl)c1ccc(Br)cc1 (stereo not given),-22.8% (active)
18,CC1=C(C(=O)c2ccccc2)C(c2cccc(Cl)c2Cl)n2c(nc3ccccc32)N1 (stereo not given),36.1%
19,Cc1ccn2c(C(=O)c3ccccc3)cc(-c3cc(-c4ccc(N(C)C)cc4)c(C#N)c(N)n3)c2c1,95.1%
20,Cc1ccc(-c2nc(Nc3ccc(C)c(S(N)(=O)=O)c3)c3ccccc3n2)cc1,89.1%
